Assay outcomes: PubChem BioAssay, National Center for Advancing Translational Sciences (NCATS)
This is a sample that favours compounds with a hit; in the whole collection about 10% have one here.
FLuc inh-1 – Firefly luciferase inhibition profiling of diverse chemical library using quantitative high-throughput screening; purified P. pyralis luciferase, luminescence, biochemical; Potency, µM (titrated, usually from 115 µM), most hits filed as inhibitors; 2.5% of 76,000 active; AID 1347043, 2019; further: nearly all actives have a fitted effect of over 65% in size
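FLuc 10nM, D-luciferin 10uM, ATP 10uM, Mg acetate 10mM, Tris acetate pH 7.5, Tween/BSA; cpd qHTS; enzyme added last; CCD luminescence.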
HEK cytotox – Cytotoxic Profiling in HEK 293 Cell Line of Diverse Libraries Using Quantitative High-Throughput Screening; Potency, µM (series often up to 115 µM), usual class: inhibitors; 6.6% of 94,000 active; AID 1345083, 2018; HEK 293 viability, ATP luminescence (CellTiter-Glo), 48-72 h; further: nearly all actives have a fitted effect of over 60% in size
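250 HEK 293 cells/well; compound by pintool; incubated 48 or 72 hr at 37 degree Celsius; CellTiter-Glo added, 10 min RT, luminescence imaged.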
NIH3T3 tox – Cytotoxic Profiling in NIH 3T3 Cell Line of Diverse Libraries Using Quantitative High-Throughput Screening; NIH 3T3 viability, CellTiter-Glo ATP luminescence, 48-72 h; Potency, µM (series often up to 96.7 µM), most hits filed as inhibitors; 4.3% of 94,000 active; further: nearly all actives have a fitted effect of over 55% in size
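Mouse fibroblast NIH 3T3 cells, 400 per well, received compound via pintool and were incubated for 48 or 72 hr prior to CellTiter-Glo ATP luminescence measurement.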
hNpr1 antagonist – Natriuretic polypeptide receptor (hNpr1) antagonism - Primary qHTS; Atrial natriuretic peptide receptor 1 (Homo sapiens), P16066; HEK293 hNpr1 GloSensor cGMP, ANP-stimulated luminescence; Potency, µM (highest dose often 46.3 µM), actives largely listed as inhibitors; 1.6% of 76,000 active; AID 1347048, 2019; calls by dose curve; further: nearly all actives have a fitted effect of over 60% in size
Target sequence (P16066 whole entry, looked up): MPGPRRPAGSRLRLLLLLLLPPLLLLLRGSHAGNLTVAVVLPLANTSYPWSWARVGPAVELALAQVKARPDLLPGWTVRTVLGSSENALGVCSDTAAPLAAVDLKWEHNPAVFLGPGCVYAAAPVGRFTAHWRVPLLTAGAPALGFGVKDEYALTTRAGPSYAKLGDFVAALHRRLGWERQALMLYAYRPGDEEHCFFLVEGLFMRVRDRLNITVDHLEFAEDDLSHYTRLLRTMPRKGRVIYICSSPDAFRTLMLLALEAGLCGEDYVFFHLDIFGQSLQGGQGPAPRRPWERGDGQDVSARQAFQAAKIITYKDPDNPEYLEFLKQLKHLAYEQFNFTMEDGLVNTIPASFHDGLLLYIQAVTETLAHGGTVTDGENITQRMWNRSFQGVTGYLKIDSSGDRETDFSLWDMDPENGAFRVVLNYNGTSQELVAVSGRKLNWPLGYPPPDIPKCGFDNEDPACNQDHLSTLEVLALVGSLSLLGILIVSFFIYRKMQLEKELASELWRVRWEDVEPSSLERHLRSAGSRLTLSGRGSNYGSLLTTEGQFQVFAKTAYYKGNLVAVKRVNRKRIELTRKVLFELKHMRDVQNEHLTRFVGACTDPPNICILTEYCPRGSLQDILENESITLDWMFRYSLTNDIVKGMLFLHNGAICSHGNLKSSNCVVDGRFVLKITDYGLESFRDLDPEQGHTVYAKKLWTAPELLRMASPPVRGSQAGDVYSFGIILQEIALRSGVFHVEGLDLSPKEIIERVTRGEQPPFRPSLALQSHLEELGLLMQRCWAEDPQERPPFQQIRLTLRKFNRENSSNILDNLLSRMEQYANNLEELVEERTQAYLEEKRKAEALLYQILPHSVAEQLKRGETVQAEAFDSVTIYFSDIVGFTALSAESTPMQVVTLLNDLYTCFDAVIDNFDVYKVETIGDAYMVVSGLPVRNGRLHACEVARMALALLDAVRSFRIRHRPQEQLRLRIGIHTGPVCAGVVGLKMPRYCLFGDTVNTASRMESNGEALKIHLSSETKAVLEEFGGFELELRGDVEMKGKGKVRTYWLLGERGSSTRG
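HEK293 cells stably expressing human Npr1 and cGMP GloSensor pGS-40F, loaded 2 h with 2% GloSensor reagent, given compound 30 min at room temperature. Luminescence read before and 20 min after 0.1 nM hNppA.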
GPT2 inh – Primary qHTS assay for inhibitors of Glutamate pyruvate transaminase 2 (GPT2) | Alanine aminotransferase 2 (Homo sapiens), Q8TD30 | 0.25% of 100,000 active | Potency, µM (series often up to 57.7 µM), hits mostly inhibitors | Recombinant GPT2, coupled pyruvate oxidase/HRP Amplex Red fluorescence | AID 1671188, 2021; further: nearly all actives have a fitted effect of over 60% in size
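Recombinant GPT2 (10ng/uL) with 250uM a-KG and 2mM L-alanine, 30 min at room temperature, in HEPES pH 7.5 buffer. Pyruvate detected by pyruvate oxidase/HRP/Amplex Red fluorescence after 30 min in the dark; AOA (50uM) as positive control.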
FLuc SDR -ATP – Firefly luciferase (FLuc-C-HiBiT) SDR gain of signal screen - without ATP | shares compounds with FLuc inh-1 | Purified FLuc-C-HiBiT, Nano-Glo HiBiT luminescence, no ATP | Potency, µM (doses to about 32.7 µM), usual class: activators | 7.8% of 1,300 active; further: nearly all actives have a fitted effect of over 55% in size
FLuc SDR ATP – Firefly luciferase (FLuc-C-HiBiT) SDR gain of signal screen - plus ATP. shares compounds with FLuc inh-1. 8.7% of 1,300 active. purified FLuc-C-HiBiT + ATP, HiBiT complementation luminescence. AID 1963319, 2024. Potency, µM (series often up to 32.7 µM), actives largely listed as activators;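 further: signal reports ligand binding via conformational change of the enzyme rather than luciferase catalysis; nearly all actives have a fitted effect of over 55% in size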
FLuc inh-2 – Firefly luciferase (FLuc-C-HiBiT) enzymatic inhibition screen - Functional assay; purified FLuc-C-HiBiT enzyme, luciferin luminescence; Potency, µM (titrated, usually from 32.7 µM), actives largely listed as inhibitors; shares compounds with FLuc inh-1; 42% of 1,300 active; further: nearly all actives have a fitted effect of over 70% in size
Hits are given with their value; [ ] = another dose, or the depositor's remark. Unless noted, the call rests on the fitted dose curve; in most records, active means well fitted curve in the direction sought with a large enough effect; inconclusive means small, poorly fitted or top-dose-only effect, or another doubt; inactive means no such curve, though single readings can be large; an effect the other way counts as inactive or inconclusive.

What do the screens show for `CCCCC(=O)Nc1cccc(-c2nc3ccccc3s2)c1`?
FLuc SDR -ATP: inactive; FLuc SDR ATP: inactive; FLuc inh-2: inconclusive

What do the screens show for `COc1ccc2cc(C3CN(C(=O)Cc4ccc(O)cc4)CCO3)ccc2c1` (centres undefined)?
FLuc inh-1: 8.9µM; HEK cytotox: inconclusive; NIH3T3 tox: inconclusive; hNpr1 antagonist: inconclusive; GPT2 inh: inactive; FLuc SDR -ATP: inactive; FLuc SDR ATP: inactive; FLuc inh-2: inconclusive

How did Cc1ccccc1N1CCN(C(=O)[C@@]23CCCC[C@H]2N(C)C(=O)CC3)CC1 do in these assays?
FLuc inh-1: inactive; HEK cytotox: inactive; NIH3T3 tox: inactive; hNpr1 antagonist: inactive; GPT2 inh: inactive

What do the screens show for `CC1(c2ccccc2)N(Cc2ncccn2)C(=O)OC12CCN(C(=O)Cc1ccc(Cl)cc1)CC2` (centres undefined)?
FLuc inh-1: inactive; HEK cytotox: inactive; NIH3T3 tox: inconclusive; hNpr1 antagonist: inactive; GPT2 inh: inactive

How did Cc1nn(-c2ccc(C(C)C)cc2)c(C)c1[C@@H]1C=C[C@@H](NC(=O)NC(C)C)C1 do in these assays?
FLuc inh-1: 3.5µM; HEK cytotox: 22µM; NIH3T3 tox: 28µM; hNpr1 antagonist: 32µM; GPT2 inh: inactive; FLuc SDR -ATP: inactive; FLuc SDR ATP: inactive; FLuc inh-2: inconclusive

How did O=C1c2cc(N3CCOCC3)nc(-c3ccc(CO)cc3)c2CN1Cc1ccccc1 do in these assays?
FLuc inh-1: inactive; HEK cytotox: inactive; NIH3T3 tox: inconclusive; hNpr1 antagonist: inactive; GPT2 inh: inactive

How did C=CCn1cc(CN2CCOC(Cc3cccc4ccccc34)C2)c(C)n1 (centres undefined) do in these assays?
FLuc inh-1: inactive; HEK cytotox: inconclusive; NIH3T3 tox: inconclusive; hNpr1 antagonist: inactive; GPT2 inh: inactive[11.5 µM]

How did COc1ccc(CN2CCOC[C@H](OCC(=O)N(C)C)C2)cc1 do in these assays?
FLuc inh-1: inactive; HEK cytotox: inactive; NIH3T3 tox: inactive; hNpr1 antagonist: inactive; GPT2 inh: inactive; FLuc SDR -ATP: inactive; FLuc SDR ATP: inactive; FLuc inh-2: inactive

Results for O=C(CN1CC(=O)NC1=O)NCc1noc(-c2ccc3c(c2)OCO3)n1 ?
FLuc inh-1: inactive; HEK cytotox: inconclusive; NIH3T3 tox: inactive; hNpr1 antagonist: inactive; GPT2 inh: inactive

Results for O=C1CC2(CCN(CC3CC3)CC2)Oc2cc(Cl)ccc21 ?
FLuc inh-1: 3.2µM; HEK cytotox: inconclusive; NIH3T3 tox: inactive; hNpr1 antagonist: inconclusive; GPT2 inh: inactive; FLuc SDR -ATP: inactive; FLuc SDR ATP: inactive; FLuc inh-2: inconclusive

How did Cc1cc(C)cc(OCC(=O)Nc2ccc(-c3nc4ccccc4s3)cc2)c1 do in these assays?
FLuc SDR -ATP: inactive; FLuc SDR ATP: inactive; FLuc inh-2: inactive

What do the screens show for `c1cn(C2CCSC2)c(-c2cc3n(n2)CCNC3)n1` (centres undefined)?
FLuc inh-1: inactive; HEK cytotox: inactive; NIH3T3 tox: inactive; hNpr1 antagonist: inactive; GPT2 inh: inconclusive

What do the screens show for `Cc1nnc(SCc2ccccc2)c2cc3sccc3n12`?
FLuc SDR -ATP: inactive; FLuc SDR ATP: inactive; FLuc inh-2: inconclusive

What do the screens show for `COC(=O)c1c(-c2cccs2)csc1NC(=O)c1ccc(C)cc1`?
FLuc SDR -ATP: inactive; FLuc SDR ATP: inactive; FLuc inh-2: inconclusive

How did COCCN1C(=O)c2cccn2CC1CNC(=O)Nc1ccc(OC)cc1 (centres undefined) do in these assays?
FLuc inh-1: inactive; HEK cytotox: inactive; NIH3T3 tox: inactive; hNpr1 antagonist: inactive; GPT2 inh: inactive

What do the screens show for `CN1[C@H](C(=O)O)C[C@H](C(=O)NCCCO)[C@@H]1c1ccccc1F`?
FLuc inh-1: inactive; HEK cytotox: inactive; NIH3T3 tox: inactive; hNpr1 antagonist: inactive; GPT2 inh: inactive

What do the screens show for `Cc1cccc(CNC(=O)c2c(C)noc2-c2ccccc2Cl)c1`?
FLuc inh-1: inactive; HEK cytotox: inconclusive; NIH3T3 tox: inconclusive; hNpr1 antagonist: inactive; GPT2 inh: inactive

How did Cc1ccc(CNC2CN(C(=O)OC(C)(C)C)C2)nc1 do in these assays?
HEK cytotox: inactive; NIH3T3 tox: inactive; GPT2 inh: inactive

How did CNC(=O)CCn1ncc2cc(OCc3ccccc3-c3cccc(NC(C)=O)c3)ccc21 do in these assays?
FLuc inh-1: 8.9µM; HEK cytotox: inconclusive; NIH3T3 tox: inconclusive; hNpr1 antagonist: inactive; GPT2 inh: inconclusive; FLuc SDR -ATP: inactive; FLuc SDR ATP: inconclusive; FLuc inh-2: 3.1µM

What do the screens show for `O=C(NCc1cccs1)C1CCN(C(=O)c2ncn3c2COC(c2ccccc2)C3)CC1` (centres undefined)?
FLuc inh-1: 6.3µM; HEK cytotox: inactive; NIH3T3 tox: inactive; hNpr1 antagonist: inactive; GPT2 inh: inactive; FLuc SDR -ATP: inactive; FLuc SDR ATP: 2.2µM; FLuc inh-2: 2.5µM

Results for CN1CCN(C(=O)C2CCCCC(=O)N2)CC1 (centres undefined) ?
FLuc inh-1: inactive; HEK cytotox: inactive; NIH3T3 tox: inactive; hNpr1 antagonist: inactive; GPT2 inh: inactive

What do the screens show for `COc1ccc(-c2noc(-c3ccc(C)cc3Cl)n2)cc1OC`?
FLuc SDR -ATP: inactive; FLuc SDR ATP: inactive; FLuc inh-2: inconclusive

How did CC(NC(=O)C1CCN(c2nccc(Nc3ccccc3F)n2)CC1)c1ccc(F)cc1 (centres undefined) do in these assays?
HEK cytotox: inconclusive; NIH3T3 tox: inconclusive; GPT2 inh: inactive

Results for O=C(Nc1cc(Cl)cc(Cl)c1)c1ccn2nccc2c1 ?
FLuc inh-1: 14µM; HEK cytotox: inactive; NIH3T3 tox: inconclusive; hNpr1 antagonist: inactive; GPT2 inh: inactive; FLuc SDR -ATP: inactive; FLuc SDR ATP: inactive; FLuc inh-2: inconclusive
